Laboratory results: PubChem BioAssay AID1159577 (Broad Institute, 2015)
In all, about 1,300 compounds went through this assay and about 240 (18%) were called active. Roughly 8% stayed inconclusive and do not appear here. No rule for the calls is given here. The list is a sample of the results. Measured potencies and affinities stand elsewhere.

Assay: toxicity to human hepatoma HepG2 cells – cell-based, cherry-picked samples, cytotoxicity control, dose response (AID 1159577)
Details: HepG2 cytotoxicity counterscreen, plate reader; series mostly up to 19.5 µM

Compound | outcome
COc1cccc(C#Cc2ccc([C@H]3[C@@H](CO)N(C(=O)C4CCC4)[C@H]3C#N)cc2)c1 | inactive
C[C@H]1CN([C@@H](C)CO)C(=O)c2cc(NC(=O)Nc3cccc4ccccc34)ccc2O[C@H]1CN(C)C(=O)Nc1ccc(C(F)(F)F)cc1 | inactive
C[C@@H]1CN([C@H](C)CO)C(=O)c2cccc(NC(=O)Nc3cccc4ccccc34)c2O[C@@H]1CN(C)C(=O)Nc1ccc(C(F)(F)F)cc1 | inactive
COc1ccccc1S(=O)(=O)N[C@H]1CC[C@@H](CCn2cc(C3CCCC3)nn2)O[C@@H]1CO | inactive
COc1cccc(-c2cn(CC[C@@H]3CC[C@@H](NS(=O)(=O)c4ccccc4Cl)[C@H](CO)O3)nn2)c1 | inactive
COc1ccc(C#Cc2cccc(-c3nc(C(=O)N[C@@H]4CCN(Cc5ccccc5)C4)cc4c3[C@H](CCO)N(S(=O)C(C)(C)C)C4)c2)cc1OC (stereo partly drawn) | inactive
O=C(Nc1ccc(F)cc1)N1CCCCN2[C@H](CO)[C@H](c3ccc(C#Cc4ccccc4)cc3)[C@@H]2C1 | inactive
O=C(Nc1ccc(F)cc1)N1CCCCN2[C@H](C1)[C@H](c1ccc(C#Cc3ccccc3)cc1)[C@@H]2CO | inactive
CCC(=O)N1CC2(C1)[C@H](c1ccccc1)[C@H](CO)N2Cc1ccccc1OC | inactive
CC(C)(C)[S@](=O)N1Cc2cc(C(=O)NCc3ccccc3F)nc(-c3cccc(-c4ccncc4)c3)c2[C@@H]1CCO | inactive
COc1ccc(-c2ccc([C@@H]3[C@@H](CO)N4CCCCN(C(=O)c5ccc6c(c5)OCO6)C[C@@H]34)cc2)cc1 | inactive
COc1ccc(CNC(=O)c2cc3c(c(-c4cccc(-c5cccc(C#N)c5)c4)n2)[C@H](CCO)N([S@@](=O)C(C)(C)C)C3)cc1 | inactive
C[C@H]1CN([C@@H](C)CO)C(=O)c2c(c3ccccc3n2C)-c2ccccc2CO[C@H]1CN(C)S(=O)(=O)c1ccc([N+](=O)[O-])cc1 | inactive
N#C[C@@H]1[C@H](c2ccccc2-c2ccc(F)cc2)[C@H](CO)N1C(=O)NC1CCCC1 | inactive
Cc1ccccc1S(=O)(=O)N(C)C[C@H]1OCc2ccccc2-c2ccccc2C(=O)N([C@@H](C)CO)C[C@H]1C | inactive
CO[C@@H]1CN(C)C(=O)c2cc(NC(=O)c3nc4ccccc4s3)ccc2OC[C@H](C)NC[C@H]1C | inactive
CO[C@H]1CN(C)C(=O)c2cc(NC(=O)c3nc4ccccc4s3)ccc2OC[C@H](C)NC[C@@H]1C | inactive
CO[C@@H]1CN(C)C(=O)c2ccc(NC(=O)C3CC3)cc2OC[C@@H](C)N(Cc2cc(F)ccc2F)C[C@H]1C | inactive
COc1ccc(C#Cc2ccc3c(c2)[C@@H]2[C@@H](CCN2C(=O)C2CCCC2)[C@@H](CO)N3)cc1 | inactive
CCC(=O)N1CC2(C1)CN(Cc1ccccc1Cl)[C@@H](CO)c1[nH]c3cc(OC)ccc3c12 | inactive
COc1ccccc1NC(=O)N1CC[C@H]2[C@@H]1c1cc(C#Cc3ccc(F)cc3)ccc1N(C)[C@H]2CO | inactive
C[C@H]1CN([C@@H](C)CO)C(=O)c2c(c3ccccc3n2C)-c2ccccc2CO[C@@H]1CN(C)S(=O)(=O)c1ccccc1F | inactive

Compound | outcome
CO[C@@H]1CN(C)C(=O)c2cc(NC(=O)c3ccc(Oc4ccccc4)cc3)ccc2OC[C@H](C)NC[C@@H]1C | inactive
COc1cccc(NC(=O)Nc2ccc3c(c2)C(=O)N(C)C[C@@H](OC)[C@H](C)CN[C@@H](C)CO3)c1 | inactive
CO[C@@H]1CN(C)C(=O)c2ccc(NC(=O)c3ccc(F)cc3)cc2OC[C@@H](C)N(C(=O)c2ccc(F)cc2)C[C@@H]1C | inactive
O=C(c1ccccn1)N1CC(=O)N2[C@H](C1)[C@@H](c1ccc(C#CCc3ccccc3)cc1)[C@@H]2CO | inactive
CCCN(C)C[C@@H]1Oc2cc(C#CC3CCCC3)ccc2S(=O)(=O)N([C@@H](C)CO)C[C@@H]1C | inactive
COc1ccc2c3c(n(C)c2c1)[C@@H](CO)N(C(=O)Nc1ccccc1F)CC31CCN(C)CC1 | inactive
COc1ccc2c3c(n(C)c2c1)[C@H](CO)N(C(=O)Nc1ccc(F)cc1)CC31CN(C(=O)NC2CCCC2)C1 | inactive
COc1ccc2c3c(n(C)c2c1)[C@@H](CO)N(S(C)(=O)=O)CC31CCN(C(=O)CN(C)C)CC1 | inactive
COc1ccc2c3c(n(C)c2c1)[C@H](CO)N(C(=O)Nc1ccc(F)cc1)CC31CCN(C)CC1 | inactive
COc1ccc2c3c(n(C)c2c1)[C@@H](CO)N(C(=O)Nc1ccc(F)cc1)CC31CN(C(=O)c2ccccc2F)C1 | inactive
COc1ccc2c3c(n(C)c2c1)[C@@H](CO)N(Cc1ccccc1)CC31CCN(S(=O)(=O)c2ccc(C)cc2)CC1 | inactive
COc1ccc2c3c(n(C)c2c1)[C@H](CO)N(C(=O)Nc1ccc(F)cc1)CC31CN(Cc2cccnc2)C1 | inactive
COc1ccc2c3c(n(C)c2c1)[C@@H](CO)N(C(=O)Nc1ccc(F)cc1)CC31CCN(Cc2cccnc2)CC1 | inactive
COc1ccc(-c2ccccc2[C@H]2[C@@H](C#N)N(C(=O)NC3CCCCC3)[C@H]2CO)cc1 | inactive
C[C@H](CO)N1C[C@H](C)[C@H](CN(C)S(=O)(=O)c2ccc([N+](=O)[O-])cc2)OCc2ccccc2-c2c(n(C)c3ccccc23)C1=O | inactive
CCNC(=O)c1cc2c(c(-c3cccc(-c4ccccc4F)c3)n1)[C@@H](CCO)N(C(=O)CC1CC1)C2 | inactive
C[C@H]1CN([C@@H](C)CO)C(=O)c2c(c3ccccc3n2C)-c2ccccc2CO[C@H]1CN(C)S(=O)(=O)c1ccc(Cl)cc1 | inactive
C[C@@H](C(=O)N(C)C[C@@H]1OCc2ccccc2-c2c(n(C)c3ccccc23)C(=O)N([C@@H](C)CO)C[C@@H]1C)c1ccccc1 | inactive
COc1cccc(S(=O)(=O)N(C)C[C@@H]2Oc3ncc(C#Cc4ccc(C(F)(F)F)cc4)cc3C(=O)N([C@H](C)CO)C[C@@H]2C)c1 | inactive
C[C@H](CO)N1C[C@H](C)[C@@H](CN(C)S(=O)(=O)c2ccccc2)Oc2ccc(NC(=O)Cc3cn(C)c4ccccc34)cc2C1=O | inactive
C[C@@H]1CN([C@H](C)CO)C(=O)c2cccc(NS(=O)(=O)c3ccccc3)c2O[C@H]1CN(C)Cc1ccc(Oc2ccccc2)cc1 | inactive
